KDM4E inh: inhibitors of human JMJD2E histone demethylase; Potency, µM (titrated, usually from 57.1 µM), inactives show at the top dose activity change, negative = inhibition, usual class: inhibitors; B2RXH2; AID 2147; 230,000 tested, 1.6% active; JMJD2E catalytic domain, FDH-coupled NADH fluorescence (FDH is formaldehyde dehydrogenase);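 also: potency is read from the fitted curve at half-maximal effect; 0% = wells with enzyme and -100% = buffer wells without enzyme; nearly all actives have a fitted effect of over 50% in size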
Target sequence (B2RXH2 1-337 limits assumed): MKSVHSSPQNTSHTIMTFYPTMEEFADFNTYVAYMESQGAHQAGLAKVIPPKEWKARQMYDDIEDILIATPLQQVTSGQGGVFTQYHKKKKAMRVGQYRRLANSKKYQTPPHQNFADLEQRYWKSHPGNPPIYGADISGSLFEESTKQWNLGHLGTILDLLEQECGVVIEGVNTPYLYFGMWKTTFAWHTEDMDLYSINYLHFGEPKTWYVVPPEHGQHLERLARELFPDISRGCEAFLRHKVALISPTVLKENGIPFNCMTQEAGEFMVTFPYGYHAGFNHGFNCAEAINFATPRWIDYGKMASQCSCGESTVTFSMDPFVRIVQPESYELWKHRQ
Six1-Eya2 inh: blocks human Six1 binding to Eya2 | Q15475+O00167 | AlphaScreen GST-Six1/His-Eya2 binding, biochemical; hits give low values | activity change, % (test concentration not listed) | 360,000 tested, 0.56% active; in the data active = activity change below about -65%; inconclusive = mostly about -30% to -63%
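Six1/Eya2 binding was read as AlphaScreen signal after compounds were pinned into GST-Six1 plus His-tagged Eya2 (5X stock 250/500 nM) in pH 8.0 Tris/NaCl/TCEP buffer, beads added, then incubated 1 h, 37 C, dark.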
Eya2 phos inh: blocks the phosphatase activity of human Eya2. O00167. recombinant Eya2, OMFP fluorescence dephosphorylation (OMFP is methylfluorescein phosphate). Potency, µM (series often up to 76.9 µM), without a hit: at the highest dose activity, negative = inhibition, usual class: inhibitors. 330,000 tested, 0.006% active; also: potency is read from the fitted curve at half-maximal effect
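Eya2 (0.2 uM) preincubated 10 min at ambient with compound, then OMFP substrate added at 50 uM; 10 min reaction in 50 mM HEPES pH 7.5, 50 mM NaCl, 5 uM MgCl2, 0.05% BSA, 1 mM DTT. Fluorescence read at Ex 485/Em 525 nm.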
Apoferritin bind: candidate novel general anesthetic via apoferritin binding; 350,000 tested, 0.074% active; P02791; Potency, µM (series often up to 77.5 µM), for the others: top-dose activity change, negative = displacement, most hits filed as inhibitors; apoferritin/1-aminoanthracene competitive binding, fluorescence; also: potency is read from the fitted curve at half-maximal effect; nearly all actives have a fitted effect of over 20% in size
Target sequence (P02791 2-175 limits assumed): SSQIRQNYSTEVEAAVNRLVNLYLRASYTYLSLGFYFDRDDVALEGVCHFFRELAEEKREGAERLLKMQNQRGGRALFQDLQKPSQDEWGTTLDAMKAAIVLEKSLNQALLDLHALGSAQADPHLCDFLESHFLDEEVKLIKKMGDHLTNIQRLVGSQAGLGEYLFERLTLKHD
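Steps: apoferritin (10 uM) was premixed with half-saturated 1-AMA in PBS, compounds were pin-transferred, plates stood 10 min at room temperature, fluorescence was read at 380/535 nm, and curves were fitted with a Hill equation.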
CtBP-E1A blk: inhibitors of CtBP/E1A interaction. AlphaScreen GST-E1A/His-CtBP binding, 1536-well; hits give low values. activity change, % (test concentration not listed). 340,000 tested, 0.49% active; in the data active = activity change below about -65%; inconclusive = mostly about -30% to -63%
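AlphaScreen with 125 nM GST-E1A and 125 nM His-CtBP (5X stocks) in Tris pH 8.0, 300 mM NaCl, BSA, Tween 20, TCEP. Compounds preincubated 2 h at 37 deg C, then glutathione donor/nickel acceptor beads added for 1 h at 37 deg C in dark.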
GALK inhibitor: galactokinase (human) inhibition | 270,000 tested, 0.007% active | AID 1868 | Purified GALK, Kinase-Glo residual ATP luminescence | Potency, µM (series often up to 57.5 µM), for the others: at the top dose activity change, negative = inhibition, actives largely listed as inhibitors; also: potency is read from the fitted curve at half-maximal effect
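The enzyme phosphorylates galactose (100 uM) using ATP (35 uM); inhibition is detected as higher residual ATP, quantified by bioluminescence after 1 h reaction at room temperature, pH 8.0.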
An asterisk follows results filed as active; ? = inconclusive; / = no result given; ! = not confirmed by another sample; [ ] = remark or other dose. Many of the other results were omitted from the sample, so hits are more common in it than they were. Unless noted, calls follow the shape of the dose curve; as a rule, active = well fitted curve in the direction sought with a large enough effect; inconclusive = small, poorly fitted or top-dose-only effect, or another doubt; inactive = no such curve, though single readings can be large; an effect the other way counts as inactive or inconclusive. Unless noted, % is scaled to controls: 0 for no effect and ±100 for the full control effect.

SMILES	KDM4E inh	Six1-Eya2 inh	Eya2 phos inh	Apoferritin bind	CtBP-E1A blk	GALK inhibitor
Oc1ccc(Nc2nc(-c3ccc4ccccc4c3)cs2)cc1	?	/	-4.4%	-21.0%	/	-3.9%
O=C1OC(C2=CCCCC2)=NC12CC2	/	/	/	-7.3%[15.3 µM]	/	/
COc1cccc(CNc2nc3cc(-c4ccsc4)sc3c(=O)n2C)c1OC	/	-7.7	/	/	-2.4	/
O=C1C2C(c3ccccc3)CC=CC2C(c2ccc(C(F)(F)F)cc2)N1Cc1ccccc1 (stereo not given)	/	/	/	1.9%	/	/
COC(=O)/C=C/c1ccc2c(c1)OCO2	?	13.8	-20.5%	-10.0%	-28.9	1.5%
Cc1ccc(C)c(N2CCN(C(=O)c3ccc(Nc4nc5ccccc5n5nnnc45)cc3)CC2)c1	/	/	/	3.0%	/	/
Cc1cccnc1Nc1nc(-c2ccccc2)cs1	/	-4.7	-8.0%	1.9%	-0.2	-2.6%
CCCCCCCC1=Cc2ccccc2C(C(C(C)=O)C(=O)OC)N1C(=O)OC (stereo not given)	0.7%[11.4 µM]	/	/	/	/	/
O=C(CNC(=O)c1cccs1)N/N=C/c1ccc(O)cc1O	3.16µM*	-86.2*	0.8%	?	?	0.5%
Nc1nnc(CSCc2ccccc2Cl)s1	9.5%	4.3	4.0%	?	6.6	-1.5%
Oc1cccc(-c2nc(-c3cccs3)c(-c3cccs3)[nH]2)c1	/	/	/	-10.5%	/	/
CCOc1cc(C2C3=C(CCCC3=O)NC3=C2C(=O)CCC3)ccc1OCCO	31.6µM*	8.9	1.5%	-2.9%	-3.2	0.7%
COc1ccc(-c2cc(-c3ccccc3)nc(N)n2)c(O)c1	/	-76.6*	/	/	-25.4	/
COCCCNC(=O)CSc1nc2c(sc3ccccc32)c(=O)n1CCc1ccccc1	/	/	/	-2.4%	/	/
CN(C)CCOc1cc(Cl)cc(Cl)c1	-3.4%	6.3	10.9%	-5.9%	4.2	0.7%
CSc1nn(Cc2cccc(F)c2)c(N(C(C)=O)C(C)=O)c1S(=O)(=O)c1ccccc1	/	/	/	-1.7%	/	/
CC1NC(C(=O)O)Cc2c1[nH]c1ccccc21 (stereo not given)	/	/	/	-8.8%	/	/
CSc1nnc(C)c(/C=C/Nc2ccc(F)cc2)n1	-2.0%	?	3.3%	-9.5%	?	-1.7%
Oc1ccc(Cc2ccccc2)c2cccnc12	/	-75.3*	/	/	-92.1*	/
O=c1c2ccccc2sn1-c1cc(S(=O)(=O)N2CCOCC2)ccc1N1CCCC1	14.1µM*	-4.2	0.2%	-20.7%	-7.9	-0.4%
CCCN1/C(=C2/SC(=S)N(CC)C2=O)C=Cc2ccccc21	-1.2%	-79.8*	2.8%	-15.8%	-69.9*	-0.1%
COc1ccccc1/C=C\C(=O)NCC(=O)N/N=C/c1ccc(O)cc1O	?	-80.0*	1.7%	-21.7%	-74.0*	-2.1%
Nc1c(-c2nc(-c3ccccc3Cl)no2)nnn1-c1ccccc1F	/	/	/	2.1%	/	/
Oc1ccc(CNc2cccc(F)c2F)c2cccnc12	/	/	-13.3%	/	/	/
CC(Sc1nnc(NCc2ccccc2)s1)C(=O)Nc1ccc2c(c1)C(=O)c1ccccc1C2=O (stereo not given)	?	-66.3*	1.8%	-14.8%	-82.2*	1.7%
SMILES	KDM4E inh	Six1-Eya2 inh	Eya2 phos inh	Apoferritin bind	CtBP-E1A blk	GALK inhibitor
COc1ccc(C(=O)Oc2cccc3cccnc23)cc1[N+](=O)[O-]	?	-88.2*	4.1%	-21.2%	-72.4*	-2.1%
O=C(CSc1ccc(-c2ccccn2)nn1)c1ccccc1	?	-86.4*	-1.2%	-16.8%	-87.7*	0.9%
O=C(CNC1CCCC1)Nc1ccc(N2CCCCCC2)cc1	8.91µM*	?	-5.2%	?	2.2	10.5%
COc1cccc(/C=N/Nc2nn3cnnc3c3ccccc23)c1	?	-71.2*	12.1%	-7.7%	-78.9*	3.7%
O=C(Nc1ccc(N2CCN(C(=O)c3ccccc3F)CC2)cc1)c1ncn[nH]1	?	-71.7*	8.7%	-5.6%	?	0.0%
N#C/C(=C/c1ccc(OC(=O)c2ccc(Br)s2)cc1)c1nc2ccccc2[nH]1	/	?	/	/	9.2	/
C/C(=N\NC(=O)c1cccc(F)c1)c1ccc(NC(=O)Cc2ccccc2)cc1	/	-0.6	3.9%	-11.9%	2.0	-0.3%
CCc1ccccc1NC(=O)CSc1nc2n[nH]c(C)c2c(=N)n1-c1ccc(OC)cc1	-4.3%	-74.2*	4.9%	-17.7%	-65.2*	0.6%
CCC/C=C/C(C)O (stereo not given)	10.8%	/	/	/	/	/
Cc1cc(C)c(Nc2cc(S(=O)(=O)O)c(N)c3c2C(=O)c2ccccc2C3=O)c(C)c1	-22.4%	-68.0*	-9.4%	-18.5%	-88.0*!	1.0%
COc1ccc(-n2c(=O)c3ccccc3n(CC(=O)NCCc3ccc(OC)c(OC)c3)c2=O)cc1	/	/	/	-8.0%	/	/
Fc1cc(F)c2ncc3c(-c4ccccc4)nn(-c4cccc(Cl)c4)c3c2c1	/	/	/	-12.9%	/	/
COc1ccc(Cl)c2c1[nH]c1nc(SCc3ccccn3)nnc12	-1.0%	-66.9*	15.6%	?	?	-0.5%
COCc1cc(C)nc(SCC(=O)Oc2ccccc2)c1C#N	?	8.8	-1.4%	-12.8%	-1.4	9.8%
COC(=O)c1ccc(NC(=O)c2c(NCc3ccc(C)o3)sc3c2CCCC3)cc1	/	/	/	3.4%	/	/
COC(=O)c1cnn2c(C)c(Cc3cccc(F)c3)c(C)nc12	3.55µM*	0.8	-7.7%	-1.1%	8.3	0.3%
CC(=O)[C@]1(O)CCC2C3CC(C)C4=CC(=O)C=CC4(C)[C@@]3(F)C(O)C[C@]21C (stereo not given in full)	8.6%	/	/	-4.1%	/	/
COc1ccc(/C=N/Nc2nnc(Cc3ccccc3)c(=O)[nH]2)cc1OC	3.4%	-65.9*	-1.8%	-8.0%	?	-2.3%
O=c1cc(-c2ccccc2)oc2cc(O)c(O)c(O)c12	12.6µM*	-4.8	2.6%	/	-7.9	/
Nc1c2ccccc2nc2ccccc12	?	-0.5	1.4%	233.5%	0.0	1.5%
COc1ccc(-c2cc(=O)n(-c3nc4ccccc4[nH]3)[nH]2)cc1	?	?	3.9%	-12.3%	-65.5*	0.4%
Cc1ccc(N2C(=O)CC3(CC4C=CC3C4)C2=O)cc1 (stereo not given)	3.9%	3.6	17.1%	7.94µM*	3.5	-3.4%
Cc1ccc(C)n1-c1sc2c(c1C(=O)O)CCCC2	-29.9%	-16.7	10.9%	-11.9%	-1.0	/
Cc1ccc(NC(=O)c2ccc(COc3ccccc3Cl)o2)cc1	/	/	/	259.9%	/	/

Compound activity as filed in PubChem BioAssay.
